The record followed here is PubChem BioAssay (NCI).

The panel holds about 83,000 compounds, 20% with a hit somewhere; the sample as a whole holds those more often.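 Cells were grown in 96-well plates and exposed to the test compound at a single concentration for 48 hours; results are reported as percent growth, with values below 10 considered active.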 Values without a mark were called inactive. Active and inactive are the calls of the source.

The subject of the test is HCT-116 colon. Description: NCI-60 one-dose screen, 48 h (100 = growth as untreated, 0 = no growth, -100 = all killed). The following applies: 10 µM unless noted.
As for `COc1ccc2c(c1)C(=O)/C(=C/c1ccc(OCC(=O)Nc3nccs3)cc1)O2`, the growth was 15.6%. In the case of `CN1C(=O)N(C)C2C1NN=c1s/c(=C\c3ccccc3)c(=O)n12` (configuration not stated) it was 22.5%; in that of `O=S(=O)(NCCCNc1cc(-c2c(-c3cccc(O)c3)nc3sccn23)ccn1)c1cccc(Cl)c1`, 33.5%. `Cn1ccc2c(c1=O)C(=O)c1nccc3c1c-2nc1ccccc13`: the growth was -94.3% (active). The result for `Cc1ccc(Cl)c(NS(=O)(=O)c2ccc(-c3cnc(C4CC4)o3)cc2)c1` reads 13.8%. In the case of `Cn1cc(-c2csc(-c3cccc(F)c3)n2)c2cccnc21` it was -79.7% [100 µM] (active); in that of `CC(C)Sc1nc(NNC(N)=S)c(C#N)c(-c2ccc(F)cc2)n1`, 94.6%. With `Cc1c(C(=O)OC(=NC2CCCCC2)NC2CCCCC2)sc2c1c(=O)nc1c(C#N)n[nH]n12`, the growth was 104%. The result for `C=C(C)[C@@H]1CC[C@]2(C(=O)NC3CCCCC3)CC[C@]3(C)[C@H](CC[C@@H]4[C@@]5(C)CCC(=O)C(C)(C)[C@@H]5CC[C@]43C)[C@@H]12` reads 76.3%; that for `Clc1cccc(Cl)c1C(Nc1nc2ccccc2s1)Nc1nc2ccccc2s1`, 99.1%; that for `Cc1cc[c-]cc1.Fc1c[c-]c(-c2ccccn2)c(F)c1.[Pt+2].c1ccc(P(C[PH+](c2ccccc2)c2ccccc2)c2ccccc2)cc1`, 9.8% (active).

Turning to `O=C(O)c1ccc2c(c1)CCC2`, the growth was 105%. In the case of `C[C@H]1[C@H]2[C@H]3CC[C@@H]4[C@@]5(C)C/C(=C/c6ccco6)C(=O)C(C)(C)[C@@H]5CC[C@@]4(C)[C@]3(C)CC[C@]23CO[C@]1(C)[C@@H](C(=O)/C=C\c1ccco1)C3` it was 101%. Consider `CCOC(=O)c1ccc(N2NC(=O)/C(=C/c3ccc([N+](=O)[O-])o3)C2=O)cc1`, for which the growth is 82.2%. In the case of `COc1ccc(-c2cc(-c3ccc(Nc4nc(Nc5ccc(Cl)cc5)nc(Nc5ccc(Cl)cc5)n4)cc3)nc(N)c2C#N)cc1` it was 20.2%; in that of `O=C1/C(=C/c2ccc(F)cc2)C=C(c2ccccc2)N1CCc1ccccc1`, 29.4%. `O=c1c2c3c(sc2n2c(-c4cn(-c5ccccc5)nc4-c4ccc(Cl)cc4)nnc2n1Cc1ccccc1)CCCC3`: the growth is 92.6%. With `COC(=O)c1c2c(c[n+]([O-])c1C)C(=O)C=CC2=O`, the growth is -9.77% (active).

Take `Cc1ccc(-n2c(-c3ccccc3)c(-c3ccccc3)c3c(SCC(=O)n4[nH]c(N)cc4=O)ncnc32)cc1`: the growth was 78.2%. Consider `COc1cc(CCC[P+](c2ccccc2)(c2ccccc2)c2ccccc2)cc2c1OCO2`, for which the growth was 22.8%. In the case of `COc1cccc(-c2nc3sccn3c2-c2ccnc(NCCNS(=O)(=O)c3cccc(Cl)c3)c2)c1` it was 40%; in that of `CC1=C([Se]CC(OC(=O)[C@@H](CO)NC(=O)OC(C)(C)C)C(=O)NC(C)(C)C)C(=O)c2ccccc2C1=O` (some centres not stated), -100% (active). For the compound `Cc1ccc(Cc2cnc(NC(=O)c3ccc4noc(-c5ccccc5)c4c3)s2)cc1`, the growth was 86.7%. In the case of `N#CC1=C(/N=C/c2ccccc2)Oc2c(ccc3ccccc23)C1c1ccccc1` (configuration not stated), the growth was 8.77% (active). The result for `CC/C=C1/C(=O)C=C[C@@H]1C/C=C\CCCC(=O)O` reads 35.5%; that for `CC(=O)c1nc(Nc2ccc(C)cc2)sc1C`, 90.9%; that for `CC(=O)O[C@]1(C(C)=O)CCC2C3C[C@H](C)C4=CC(=O)CC[C@]4(C)C3CC[C@@]21C` (some centres not stated), 83.6%.

As for `CC(=O)N1N=C(c2ccc(Nc3nc(Nc4ccc(F)cc4)nc(Nc4ccc(F)cc4)n3)cc2)CC1c1cccc([N+](=O)[O-])c1` (configuration not stated), the growth is 92.9%.

For the compound `Cc1occc1-c1n[nH]c(=S)n1N1C(=O)CSC1=S`, the growth is 105%. In the case of `COc1cccc(-c2nn(-c3ccccc3)cc2-c2ccnc(NCCCNC(=O)c3ccccc3)c2)c1`, the growth was 36%. As to `COc1cc(/C=N/Nc2ncc(-c3cc4cc5c(cc4o3)OCO5)s2)cc(OC)c1OC`, the growth was 28.5%. The result for `O=C(Nc1ccccc1Cl)Oc1ccc(-c2ccccc2)cc1` reads 110%; that for `COc1nc(N(C)O)nc(N(C)O)n1`, 7.23% (active). With `CCN1CCN(c2nc(C)cc(NCc3cc(Nc4ccnc5cc(Cl)ccc45)ccc3F)n2)CC1`, the growth was 2.33% (active).

As for `CCN(CC)c1nc(SCC(=O)Nc2nc3ccc(C)cc3s2)nc(-c2ccccc2)c1C#N`, the growth was 83%. Turning to `Cn1c(-c2c(N)n(Cc3cccnc3)c3nc(C#N)c(C#N)nc23)nc2ccccc21`, the growth was 44.5%. With `Cc1cc(NCc2cc(Nc3ccnc4cc(Cl)ccc34)ccc2F)nc(Cl)n1`, the growth is 30.5%.
